Results from the supplement of paper PMC6555819.

Key:
Experiment in all cases: PBM binding z-score (relative to random genomic background probes); higher = stronger binding; sequences stand for … in GC…GCGATTGACAGCGTAGAATGAAGG
[1] = test system: RARb homodimer (NR concentration 270 nM)
Outline: (§1)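 Custom Agilent 4×180K protein-binding microarrays carried double-stranded probes, each with a 34-nt variable region. These regions held direct-repeat seeds, single-nucleotide variants, half-site ablations and random human genomic background sequences. Ligand-free nuclear receptor dimers were incubated on the arrays for 1 h, antibodies against each partner (one per run) detected binding, and scanned fluorescence was regression-normalized. Binding z-scores take the random background probes as reference.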

[2] = test system: RARg:RXRa (NR concentration 270 nM, RXRa partner concentration 90 nM)
Outline: as §1

[3] = test system: RARg homodimer (NR concentration 270 nM)
Outline: as §1

[4] = test system: RXRa DBDmut IVT, anti-RXR (DBD mutation: RXRa K156A/R161A, NR concentration 90 nM)
Outline: as §1

[5] = test system: RXRa homodimer (NR concentration 180 nM)
Outline: as §1

[6] = test system: THRa:RXRa (NR concentration 90 nM, RXRa partner concentration 90 nM)
Outline: as §1

[7] = test system: THRa homodimer (NR concentration 90 nM)
Outline: as §1

[8] = test system: VDR:RXRa (NR concentration 270 nM, RXRa partner concentration 90 nM)
Outline: as §1

[9] = test system: VDR homodimer (NR concentration 270 nM)
Outline: as §1

Sequence	PBM binding z-score [1]	PBM binding z-score [2]	PBM binding z-score [3]	PBM binding z-score [4]	PBM binding z-score [5]	PBM binding z-score [6]	PBM binding z-score [7]	PBM binding z-score [8]	PBM binding z-score [9]
CGTCCAAGGTCAAAGGTCAGTGAAGAGATGACGG	5.42	8.7	7.94	3.87	10	4.99	2.62	6.76	4.06
CCGCCTGGGGCATAAGGTTACCATAAGCCAGCCC	1.94	1.82	1.11	-0.905	1.07	1.99	1.33	0.151	-0.126
GCTATTAGATGAAAGGGCAACCGAATGATTCTCG	1.76	0.991	1.24	0.654	1.17	0.435	-0.425	0.125	-0.071
CCTACTGGGCCAATCAGAGGTCATTGATCATATG	4.14	4.56	3.26	0.861	3.82	3.13	1.38	4.12	3.81
ACAGACAGGTGATGAAGGTAACTCAAGCTATCAT	0.13	0.288	0.537	-0.0436	0.166	0.289	-0.0849	0.0355	-0.318
CGAACTAGGTCATTGACAGGACATTGAATAGTAA	2.8	4.62	4.56	2.52	2.75	2.9	0.971	3.1	1.62
ACTAGCAGGCCAAGGGTCACTGAAGATTAGTCCG	3.8	4.5	3.97	0.371	4.49	2.68	-0.0402	2.81	0.94
TCTAGCAGGCCAGAGGGTCACGCAAGAGGTACGG	3.37	3.78	3.41	-0.273	4.06	2.33	-0.0703	2.52	0.674
TCAGACAGGTGTAGGTAACTCAGGTACGCAGTCG	0.242	0.0352	0.143	1.07	0.607	0.923	0.621	0.89	0.47
CCTGCTAAGTCATGGTCAGCTAATCTACAGTATG	0.142	0.135	0.315	0.518	0.0599	-0.13	-0.892	-0.252	-0.337
TCTCGGAGGACACGAAAGTCAGAGCTTTCCAGAG	0.384	0.378	1.08	0.647	-0.0691	1.21	0.236	-0.402	-0.621
CGAACTAGGTCAGAACACGACAGTGAAGGATGAT	1.84	2.55	3.06	0.593	1.39	1.31	0.186	0.217	-0.122
CCTTCCGGGTCACGAGGTTATAGCACGACGAGCG	4.02	6.06	5.4	1.68	7.05	4.22	2.95	5.39	2.57
ACTATTAGTTGACTTAGGGCAACCGCTACGACGC	0.908	0.58	0.586	0.636	0.331	1.39	0.625	0.319	0.173
CGTCCAAGGTCGAGGTCAGTGAAAGAGACTCGAA	4.16	4.8	5.32	2.57	4.65	3.93	2.42	3.73	2.96
AGTCAAAGTTCACTACGTAACGTAAGATTCAGCT	3.36	4.55	5.09	4	3.76	1.4	-0.394	3.72	3.71
CGACCAAGGTCAAGGTCAGTGAAAGAGACTCGAA	4.91	6.66	7.49	3.4	6.54	4.31	2.79	4.82	2.52
TCAGACGGGTGAAGGTAACTCAGGTACGCAGTCG	0.122	0.19	0.0578	0.65	0.866	1.28	-0.229	0.218	-0.187

Sequence	PBM binding z-score [1]	PBM binding z-score [2]	PBM binding z-score [3]	PBM binding z-score [4]	PBM binding z-score [5]	PBM binding z-score [6]	PBM binding z-score [7]	PBM binding z-score [8]	PBM binding z-score [9]
TCTATTATTTGAAGGGCAACCGACGAGTCCGTTT	1.34	0.739	0.634	2.12	0.997	0.552	0.572	1.55	2.12
CATACAGGGTCAGGTAGGCCAGAGTAGGGACGGC	3	4.2	4.14	0.816	4.12	2.93	0.964	3.35	1.14
ACTGTTAGTTGAGACGAGGGCAACCGATAGGTTG	1.26	0.764	1.13	0.337	0.451	2.63	0.349	0.595	0.808
CCTGCTAGGTCATGCTCAGCTAATCTACAGTATG	2.76	3.89	4.39	2.05	2.4	2.57	0.87	1.33	0.178
CCAGACAGGTGAGAAGGAAACTCAGCCTCGATTA	-0.0325	0.209	0.469	-0.203	0.154	-0.307	0.13	-0.211	-0.0277
TCAGACAGGTGAAGTTAACTCAGGTACGCAGTCG	0.596	0.588	0.629	1.33	0.838	1.55	0.285	0.573	0.404
GATACAGGGTCAAGGCCAGAGTGCGCGTATTGAT	3.82	5.48	5.27	2.42	5.94	3.42	1.27	4.23	2.96
GCTAGCAGGCCATTTGGGGCACTCAATGACGGGC	-0.0146	-0.154	0.3	-0.299	-0.112	0.771	-0.695	-0.555	-0.274
ACTATTACTTGACTTAGGGCAACCGATACGACGC	1.06	0.943	1.1	0.983	0.745	0.888	1.1	0.428	0.484
CCAGGCAGGTGAGAAGGTAACTCAGCCTCGATTA	0.294	0.181	-0.0537	-0.754	0.145	0.198	-0.116	-0.539	-0.279
ACTATTAGTTGATTTAGGGCAACCGATACGACGC	0.736	0.306	0.883	1.2	0.356	1.52	0.806	0.131	0.367
GCGACTGGGGCATCAGCAGGTTACAATAACTTAA	0.719	0.817	0.522	-0.00722	0.334	0.895	0.0253	-0.29	-0.0954
AGAAAGAGGGCACGCTGAGTTGATAGCAGAGTAG	1.64	2.5	3.08	1.36	1.83	1.5	-0.338	2.39	1.23
ATATGTAGGTTAGCTGGGGCCATTCAGACTAGGC	1.17	0.84	0.74	0.565	0.845	4.13	0.768	1.97	0.832
ACAACGAGGGCAATGAGTTGATAGCACGGGTGGC	1.02	1.31	1.71	2.02	0.837	0.856	-0.343	5.13	2.98
CTTACAGGGTCAGCTAGGCCAGAGTAGGGACGGC	3.2	4.47	4.97	1.83	4.42	2.97	0.729	3.88	0.875
TCTAGTTGGTCAAAGGTGACACACTCGAAATGCG	2.21	2.9	1.95	1.03	3.06	1.7	0.635	1.92	0.44
CCTCGGAGGGCAGAAGGTCAGAGCTGTCCGCTTT	3.76	4.71	4.01	-0.118	2.82	1.47	-0.593	–	-0.355
